Laboratory results published in publication PMC11062922 (Nature Chemical Biology, 2023).
Where two headings read alike, the source gives them in different places.

How the values were obtained:
PRKD2 = conditions: read-out: apparent Kd, n = 1
PRKD3 = conditions: read-out: apparent Kd, n = 1

Lestaurtinib
potency estimated from few doses (PRKD2; compound concentrations:100 nM and 1000 nM (sheet 'Lestaurtinib' of Supplementary Table 1),run:Lestaurtinib_02741_R1,Plate:MR023): 38.5 nM
potency estimated from few doses (PRKD2; compound concentrations:100 nM and 1000 nM (sheet 'Lestaurtinib' of Supplementary Table 1),run:Lestaurtinib_02748_R1,Plate:MR024): 45.6 nM
potency estimated from few doses (PRKD2; compound concentrations:100 nM and 1000 nM (sheet 'Lestaurtinib' of Supplementary Table 1),run:Lestaurtinib_02748_R2,Plate:MR024): 48.1 nM
potency estimated from few doses (PRKD2; compound concentrations:100 nM and 1000 nM (sheet 'Lestaurtinib' of Supplementary Table 1),run:Lestaurtinib_02748_R3,Plate:MR024): 45.9 nM
potency estimated from few doses (PRKD2; compound concentrations:100 nM and 1000 nM (sheet 'Lestaurtinib' of Supplementary Table 1),run:Lestaurtinib_02752_R1,Plate:MR025): 59.6 nM
potency estimated from few doses (PRKD2; compound concentrations:100 nM and 1000 nM (sheet 'Lestaurtinib' of Supplementary Table 1),run:Lestaurtinib_02752_R2,Plate:MR025): 58 nM
potency estimated from few doses (PRKD2; compound concentrations:100 nM and 1000 nM (sheet 'Lestaurtinib' of Supplementary Table 1),run:Lestaurtinib_02752_R3,Plate:MR025): 35.6 nM
potency estimated from few doses (PRKD2; compound concentrations:100 nM and 1000 nM (sheet 'Lestaurtinib' of Supplementary Table 1),run:Lestaurtinib_02765_R1,Plate:MR026): 39.1 nM
potency estimated from few doses (PRKD2; compound concentrations:100 nM and 1000 nM (sheet 'Lestaurtinib' of Supplementary Table 1),run:Lestaurtinib_02765_R2,Plate:MR026): 69.2 nM
potency estimated from few doses (PRKD2; compound concentrations:100 nM and 1000 nM (sheet 'Lestaurtinib' of Supplementary Table 1),run:Lestaurtinib_02765_R3,Plate:MR026): 67.9 nM
potency estimated from few doses (PRKD2; compound concentrations:100 nM and 1000 nM (sheet 'Lestaurtinib' of Supplementary Table 1),run:Lestaurtinib_02766_R1,Plate:MR027): 45.5 nM
potency estimated from few doses (PRKD2; compound concentrations:100 nM and 1000 nM (sheet 'Lestaurtinib' of Supplementary Table 1),run:Lestaurtinib_02766_R2,Plate:MR027): 40.9 nM
potency estimated from few doses (PRKD2; compound concentrations:100 nM and 1000 nM (sheet 'Lestaurtinib' of Supplementary Table 1),run:Lestaurtinib_02768_R2,Plate:MR028): 44 nM
potency estimated from few doses (PRKD2; compound concentrations:100 nM and 1000 nM (sheet 'Lestaurtinib' of Supplementary Table 1),run:Lestaurtinib_02768_R3,Plate:MR028): 41.6 nM
potency estimated from few doses (PRKD2; compound concentrations:100 nM and 1000 nM (sheet 'Lestaurtinib' of Supplementary Table 1),run:Lestaurtinib_02795_R1,Plate:MR022): 45 nM
potency estimated from few doses (PRKD2; compound concentrations:100 nM and 1000 nM (sheet 'Lestaurtinib' of Supplementary Table 1),run:Lestaurtinib_02795_R2,Plate:MR022): 37.3 nM
potency estimated from few doses (PRKD2; compound concentrations:100 nM and 1000 nM (sheet 'Lestaurtinib' of Supplementary Table 1),run:Lestaurtinib_02802_R2,Plate:MR029): 43.6 nM
potency estimated from few doses (PRKD2; compound concentrations:100 nM and 1000 nM (sheet 'Lestaurtinib' of Supplementary Table 1),run:Lestaurtinib_02802_R3,Plate:MR029): 32.9 nM
potency estimated from few doses (PRKD2; compound concentrations:100 nM and 1000 nM (sheet 'Lestaurtinib' of Supplementary Table 1),run:Lestaurtinib_02896_R1,Plate:MR030): 43 nM
potency estimated from few doses (PRKD2; compound concentrations:100 nM and 1000 nM (sheet 'Lestaurtinib' of Supplementary Table 1),run:Lestaurtinib_02896_R2,Plate:MR030): 50.1 nM
potency estimated from few doses (PRKD2; compound concentrations:100 nM and 1000 nM (sheet 'Lestaurtinib' of Supplementary Table 1),run:Lestaurtinib_02896_R3,Plate:MR030): 40.6 nM
potency estimated from few doses (PRKD2; compound concentrations:100 nM and 1000 nM (sheet 'Lestaurtinib' of Supplementary Table 1),run:Lestaurtinib_03172_R1,Plate:MR031): 29.7 nM
potency estimated from few doses (PRKD2; compound concentrations:100 nM and 1000 nM (sheet 'Lestaurtinib' of Supplementary Table 1),run:Lestaurtinib_03172_R2,Plate:MR031): 36 nM
potency estimated from few doses (PRKD2; compound concentrations:100 nM and 1000 nM (sheet 'Lestaurtinib' of Supplementary Table 1),run:Lestaurtinib_03172_R3,Plate:MR031): 44.1 nM
potency estimated from few doses (PRKD2; compound concentrations:100 nM and 1000 nM (sheet 'Lestaurtinib' of Supplementary Table 1),run:Lestaurtinib_03252_R1,Plate:MR032): 27.4 nM
potency estimated from few doses (PRKD2; compound concentrations:100 nM and 1000 nM (sheet 'Lestaurtinib' of Supplementary Table 1),run:Lestaurtinib_03252_R2,Plate:MR032): 32.1 nM
potency estimated from few doses (PRKD2; compound concentrations:100 nM and 1000 nM (sheet 'Lestaurtinib' of Supplementary Table 1),run:Lestaurtinib_03260_R1,Plate:MR033): 52.3 nM
potency estimated from few doses (PRKD3; compound concentrations:100 nM and 1000 nM (sheet 'Lestaurtinib' of Supplementary Table 1),run:Lestaurtinib_02339_R1,Plate:MR001): 98.8 nM
potency estimated from few doses (PRKD3; compound concentrations:100 nM and 1000 nM (sheet 'Lestaurtinib' of Supplementary Table 1),run:Lestaurtinib_02339_R2,Plate:MR001): 98.8 nM
potency estimated from few doses (PRKD3; compound concentrations:100 nM and 1000 nM (sheet 'Lestaurtinib' of Supplementary Table 1),run:Lestaurtinib_02364_R1,Plate:MR002): 97.6 nM
potency estimated from few doses (PRKD3; compound concentrations:100 nM and 1000 nM (sheet 'Lestaurtinib' of Supplementary Table 1),run:Lestaurtinib_02364_R3,Plate:MR002): 93.5 nM
potency estimated from few doses (PRKD3; compound concentrations:100 nM and 1000 nM (sheet 'Lestaurtinib' of Supplementary Table 1),run:Lestaurtinib_02367_R1,Plate:MR003): 45.3 nM
potency estimated from few doses (PRKD3; compound concentrations:100 nM and 1000 nM (sheet 'Lestaurtinib' of Supplementary Table 1),run:Lestaurtinib_02367_R2,Plate:MR003): 62.3 nM
potency estimated from few doses (PRKD3; compound concentrations:100 nM and 1000 nM (sheet 'Lestaurtinib' of Supplementary Table 1),run:Lestaurtinib_02367_R3,Plate:MR003): 63.6 nM
potency estimated from few doses (PRKD3; compound concentrations:100 nM and 1000 nM (sheet 'Lestaurtinib' of Supplementary Table 1),run:Lestaurtinib_02381_R2,Plate:MR004): 59.1 nM
potency estimated from few doses (PRKD3; compound concentrations:100 nM and 1000 nM (sheet 'Lestaurtinib' of Supplementary Table 1),run:Lestaurtinib_02407_R1,Plate:MR005): 98 nM
potency estimated from few doses (PRKD3; compound concentrations:100 nM and 1000 nM (sheet 'Lestaurtinib' of Supplementary Table 1),run:Lestaurtinib_02407_R2,Plate:MR005): 51.7 nM
potency estimated from few doses (PRKD3; compound concentrations:100 nM and 1000 nM (sheet 'Lestaurtinib' of Supplementary Table 1),run:Lestaurtinib_02422_R1,Plate:MR006): 76.7 nM
potency estimated from few doses (PRKD3; compound concentrations:100 nM and 1000 nM (sheet 'Lestaurtinib' of Supplementary Table 1),run:Lestaurtinib_02422_R2,Plate:MR006): 42 nM
potency estimated from few doses (PRKD3; compound concentrations:100 nM and 1000 nM (sheet 'Lestaurtinib' of Supplementary Table 1),run:Lestaurtinib_02422_R3,Plate:MR006): 81.8 nM
potency estimated from few doses (PRKD3; compound concentrations:100 nM and 1000 nM (sheet 'Lestaurtinib' of Supplementary Table 1),run:Lestaurtinib_02437_R1,Plate:MR007): 84 nM
potency estimated from few doses (PRKD3; compound concentrations:100 nM and 1000 nM (sheet 'Lestaurtinib' of Supplementary Table 1),run:Lestaurtinib_02437_R3,Plate:MR007): 5.38 nM
